About 2,000 (36%) of roughly 5,500 compounds were called active. Another 18% or so got no clear call; they are omitted. Rule as the data show it: active = normalized growth mostly below about 0.91 (no sharp cut-off); inconclusive = no clear call, values can overlap the other calls; inactive = mostly above about 0.92. The list shows a part of the results.
Assay: chemical genetic growth profiling, strain panel (AID 1159580);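 also: tested at 20 µM; growth read once vehicle control cultures reached saturation at 30 °C; 1 = growth at the plate median or of vehicle wells; lower values mean less growth of the strain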
Settings: S. cerevisiae deletion strains, growth OD
[1] = locus YHR030C, strain SLT2, stronger effect = lower value
[2] = locus YHR079C, strain IRE1, stronger effect = lower value
[3] = locus YJL095W, strain BCK1, stronger effect = lower value
[4] = locus YJR066W, strain TOR1, stronger effect = lower value
[5] = locus YLR113W, strain HOG1, stronger effect = lower value
[6] = locus YNL183C, strain NPR1, stronger effect = lower value
[7] = locus YOR231W, strain MKK1, stronger effect = lower value
[8] = locus YPL256C, strain CLN2, stronger effect = lower value

Measured: normalized growth

CC1(O)CC2C(CC1O)C2(C)C (stereo unspecified)
inactive: locus YAL021C, strain ccr4, stronger effect = lower value 0.988 | locus YAL026C, strain drs2, stronger effect = lower value 1 | locus YAL030W, strain snc1, stronger effect = lower value 0.99 | locus YBL061C, strain skt5, stronger effect = lower value 0.988 | locus YBR009C, strain hhf1, stronger effect = lower value 1.04 | locus YBR023C, strain chs3, stronger effect = lower value 0.999 | locus YBR171W, strain sec66, stronger effect = lower value 0.998 | locus YBR231C, strain swc5, stronger effect = lower value 0.993 | locus YBR279W, strain paf1, stronger effect = lower value 0.995 | locus YCL011C, strain gbp2, stronger effect = lower value 1 | locus YCL016C, strain dcc1, stronger effect = lower value 1.01 | locus YCL069W, strain vba3, stronger effect = lower value 1 | locus YCR088W, strain abp1, stronger effect = lower value 0.997 | locus YDL005C, strain med2, stronger effect = lower value 0.995 | locus YDL040C, strain nat1, stronger effect = lower value 0.999 | locus YDR001C, strain nth1, stronger effect = lower value 1.01 | locus YDR069C, strain doa4, stronger effect = lower value 1.02 | locus YDR137W, strain rgp1, stronger effect = lower value 1 | locus YDR159W, strain sac3, stronger effect = lower value 1 | locus YDR195W, strain ref2 0.988 | locus YDR297W, strain sur2, stronger effect = lower value 1.01 | locus YDR334W, strain swr1, stronger effect = lower value 1 | locus YDR335W, strain msn5, stronger effect = lower value 1 | locus YDR392W, strain spt3, stronger effect = lower value 1 | locus YEL003W, strain gim4, stronger effect = lower value 1.01 | locus YEL037C, strain rad23, stronger effect = lower value 1 | locus YEL061C, strain CIN8 (second series), stronger effect = lower value 0.999 | locus YER015W, strain faa2, stronger effect = lower value 0.995 | locus YER016W, strain bim1, stronger effect = lower value 0.998 | locus YER111C, strain swi4, stronger effect = lower value 0.989 | locus YER155C, strain BEM2 (second series), stronger effect = lower value 1 | locus YFR010W, strain ubp6, stronger effect = lower value 0.997 | locus YGL167C, strain pmr1, stronger effect = lower value 1.01 | locus YGL173C, strain kem1, stronger effect = lower value 0.999 | locus YGL227W, strain vid30, stronger effect = lower value 0.99 | locus YGL240W, strain doc1, stronger effect = lower value 1.01 | locus YGL253W, strain hxk2, stronger effect = lower value 1 | locus YHR013C, strain ard1, stronger effect = lower value 1 | locus YHR027C, strain rpn1, stronger effect = lower value 0.995 | [1] 1.04 | [2] 1.03 | locus YHR142W, strain chs7, stronger effect = lower value 1.01 | locus YJL092W, strain hpr5, stronger effect = lower value 1 | locus YJL095W, strain BCK1 (second series), stronger effect = lower value 0.996 | [3] 0.993 | locus YJL115W, strain asf1, stronger effect = lower value 0.996 | locus YJL129C, strain trk1, stronger effect = lower value 1 | locus YJL154C, strain vps35, stronger effect = lower value 0.994 | locus YJL164C, strain tpk1, stronger effect = lower value 0.998 | locus YJL166W, strain qcr8, stronger effect = lower value 1 | locus YJL187C, strain SWE1, stronger effect = lower value 0.995 | [4] 0.989 | locus YKL160W, strain elf1, stronger effect = lower value 0.994 | locus YKR026C, strain gcn3, stronger effect = lower value 0.994 | locus YKR091W, strain srl3, stronger effect = lower value 1 | locus YLL001W, strain dnm1, stronger effect = lower value 1 | locus YLL026W, stronger effect = lower value 0.998 | locus YLL041C, strain sdh2, stronger effect = lower value 0.991 | locus YLR027C, strain aat2, stronger effect = lower value 1 | [5] 0.976 | locus YLR221C, strain rsa3, stronger effect = lower value 0.999 | locus YLR258W, strain gsy2, stronger effect = lower value 0.982 | locus YLR262C, strain YPT6 (second series), stronger effect = lower value 1.02 | locus YLR320W, strain mms22, stronger effect = lower value 0.994 | locus YLR342W, strain FKS1, stronger effect = lower value 1 | locus YLR357W, strain rsc2, stronger effect = lower value 0.969 | locus YLR370C, strain arc18, stronger effect = lower value 1.01 | locus YLR384C, strain iki3, stronger effect = lower value 0.971 | locus YML120C, strain ndi1, stronger effect = lower value 1 | locus YMR058W, strain fet3, stronger effect = lower value 0.999 | locus YMR125W, strain sto1, stronger effect = lower value 0.988 | locus YMR129W, stronger effect = lower value 0.995 | locus YMR205C, strain PFK2, stronger effect = lower value 0.998 | locus YMR231W, strain pep5, stronger effect = lower value 1.01 | locus YNL071W, strain lat1, stronger effect = lower value 1 | [6] 0.935 | locus YNL209W, strain ssb2, stronger effect = lower value 1.01 | locus YNL248C, strain rpa49, stronger effect = lower value 1 | locus YNL322C, strain KRE1 (second series), stronger effect = lower value 0.981 | locus YNR049C, strain mso1, stronger effect = lower value 0.985 | locus YOR001W, strain rrp6, stronger effect = lower value 1.01 | locus YOR070C, strain gyp1, stronger effect = lower value 0.997 | locus YOR080W, strain dia2, stronger effect = lower value 1 | locus YOR083W, strain WHI5, stronger effect = lower value 0.999 | locus YOR106W, strain vam3, stronger effect = lower value 0.992 | [7] 1.03 | locus YOR265W, strain rbl2, stronger effect = lower value 1.01 | locus YOR270C, strain vph1, stronger effect = lower value 1.03 | locus YOR290C, strain snf2, stronger effect = lower value 1.01 | locus YPL051W, strain arl3, stronger effect = lower value 1 | locus YPL078C, strain atp4, stronger effect = lower value 0.999 | locus YPL106C, strain sse1, stronger effect = lower value 1.01 | locus YPL240C, strain hsp82, stronger effect = lower value 0.998 | [8] 1.02

CCOC(=O)C1C(c2c(F)cccc2Cl)C(C(=O)OCC)C(O)(C(F)(F)F)NC1(O)C(F)(F)F (stereo unspecified)
inactive: locus YAR019C, strain CDC15, stronger effect = lower value 0.984 | locus YBL105C, strain PKC1, stronger effect = lower value 0.988 | locus YBR135W, strain CKS1, stronger effect = lower value 0.994 | locus YBR136W, strain MEC1, stronger effect = lower value 0.979 | locus YBR160W, strain CDC28, stronger effect = lower value 0.993 | locus YDL017W, strain CDC7, stronger effect = lower value 0.99 | locus YDL028C, strain MPS1, stronger effect = lower value 0.993 | locus YDL101C, strain DUN1, stronger effect = lower value 0.983 | locus YDL108W, strain KIN28, stronger effect = lower value 0.994 | locus YDL132W, strain cdc53, stronger effect = lower value 0.993 | locus YDL214C, strain PRR2, stronger effect = lower value 0.986 | locus YDR052C, strain DBF4, stronger effect = lower value 0.99 | locus YDR054C, strain cdc34, stronger effect = lower value 0.985 | locus YDR226W, strain ADK1, stronger effect = lower value 0.992 | locus YDR477W, strain SNF1, stronger effect = lower value 0.998 | locus YER123W, strain YCK3, stronger effect = lower value 0.966 | locus YER133W, strain GLC7, stronger effect = lower value 0.988 | locus YFL009W, strain cdc4, stronger effect = lower value 0.991 | locus YFL029C, strain CAK1, stronger effect = lower value 0.981 | locus YFR003C, strain YPI1, stronger effect = lower value 0.992 | locus YFR019W, strain FAB1, stronger effect = lower value 0.942 | locus YFR028C, strain CDC14, stronger effect = lower value 0.991 | locus YGR040W, strain KSS1, stronger effect = lower value 0.994 | locus YGR052W, strain FMP48, stronger effect = lower value 1.05 | locus YGR092W, strain DBF2, stronger effect = lower value 1 | [1] 0.964 | [2] 0.971 | locus YHR082C, strain KSP1, stronger effect = lower value 0.994 | locus YHR205W, strain SCH9, stronger effect = lower value 0.965 | locus YIL147C, strain SLN1, stronger effect = lower value 0.987 | [3] 0.982 | locus YJL128C, strain PBS2, stronger effect = lower value 0.965 | locus YJL157C, strain FAR1, stronger effect = lower value 0.994 | locus YJR016C, strain ILV3, stronger effect = lower value 0.996 | locus YJR066W, strain TOR1 (second series), stronger effect = lower value 0.951 | [4] 0.969 | locus YKL048C, strain ELM1, stronger effect = lower value 0.988 | locus YKL067W, strain YNK1, stronger effect = lower value 0.987 | locus YKL101W, strain HSL1, stronger effect = lower value 0.989 | locus YKL193C, strain SDS22, stronger effect = lower value 0.99 | locus YKL203C, strain TOR2, stronger effect = lower value 1.06 | [5] 0.926 | locus YLR133W, strain CKI1, stronger effect = lower value 0.985 | locus YLR403W, strain SFP1, stronger effect = lower value 0.986 | locus YML070W, strain DAK1, stronger effect = lower value 0.987 | locus YMR001C, strain CDC5, stronger effect = lower value 0.99 | locus YMR205C, strain PFK2 (second series), stronger effect = lower value 0.997 | locus YMR277W, strain FCP1, stronger effect = lower value 0.991 | locus YNL006W, strain LST8, stronger effect = lower value 0.996 | locus YNL020C, strain ARK1, stronger effect = lower value 0.994 | locus YNL161W, strain CBK1, stronger effect = lower value 0.991 | [6] 0.977 | locus YNL207W, strain RIO2, stronger effect = lower value 0.992 | locus YNL222W, strain SSU72, stronger effect = lower value 0.996 | locus YNL307C, strain MCK1 (second series), stronger effect = lower value 0.986 | locus YOL078W, strain AVO1, stronger effect = lower value 0.998 | locus YOL136C, strain PFK27, stronger effect = lower value 0.979 | locus YOR061W, strain CKA2, stronger effect = lower value 0.996 | locus YOR119C, strain RIO1, stronger effect = lower value 1.03 | [7] 1 | locus YOR329C, strain SCD5, stronger effect = lower value 0.986 | locus YPL031C, strain PHO85, stronger effect = lower value 0.99 | locus YPL153C, strain RAD53, stronger effect = lower value 0.992 | locus YPL204W, strain HRR25, stronger effect = lower value 0.984 | locus YPL209C, strain IPL1, stronger effect = lower value 0.988 | [8] 0.935 | locus YPR025C, strain CCL1, stronger effect = lower value 0.986 | locus YPR106W, strain ISR1, stronger effect = lower value 0.991 | locus YPR111W, strain DBF20, stronger effect = lower value 0.984 | strain NNK1, stronger effect = lower value 0.987 | strain TSCII, stronger effect = lower value 0.995

CN1CC[C@@]2(C)c3cc(O)ccc3N(C)C12 (stereo partly specified)
inactive: locus YAL040C, strain CLN3, stronger effect = lower value 0.971 | locus YCL061C, strain MRC1 (second series), stronger effect = lower value 0.995 | locus YDR150W, strain NUM1, stronger effect = lower value 0.977 | locus YDR363W, strain ESC2, stronger effect = lower value 1.02 | locus YER002W, strain NOP16, stronger effect = lower value 0.998 | locus YGR078C, strain PAC10, stronger effect = lower value 0.982 | locus YGR229C, strain SMI1, stronger effect = lower value 1.03 | locus YJR075W, strain HOC1, stronger effect = lower value 1.01 | locus YMR263W, strain SAP30, stronger effect = lower value 0.993 | locus YMR307W, strain GAS1, stronger effect = lower value 1.02 | locus YNL153C, strain GIM3, stronger effect = lower value 0.941 | locus YNL175C, strain NOP13, stronger effect = lower value 0.989 | locus YNL197C, strain WHI3, stronger effect = lower value 0.969 | locus YNL224C, strain SQS1, stronger effect = lower value 1.02 | locus YOR083W, strain WHI5 (second series), stronger effect = lower value 0.975 | locus YPL055C, strain LGE1, stronger effect = lower value 0.985
